Most compounds without a hit are left out; they make up all but 21% or so of the library.
CHX counter: counter-screen hit for Shiga toxin inhibitors, cycloheximide; cell reporter, cycloheximide protein synthesis inhibition counterscreen; 300,000 compounds, 12% hits; max response, %; in the data active means max response mostly above about 13%, no sharp cut-off; inactive means mostly below about 14%; further: read at 38.3 µM for the half of the compounds with a filed dose
Pf growth 96h: P. falciparum growth inhibition at 96 hour, primary screen for plastid delayed-death inhibitors | Potency, µM (highest dose often 28.7 µM), usual class: inhibitors | AID 504834 | 320,000 compounds, 6.9% hits | P. falciparum luciferase reporter growth, 96 h
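Delayed-death screen, second-generation endpoint: infected erythrocytes, 2% hematocrit, 0.05% parasitemia final; 96 hours at 37 C, 5% CO2; luciferase detection reagent; luminescence decrease equals reduced growth.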
Pf growth 48h: inhibits P. falciparum growth in the first generation, 48 h | P. falciparum luciferase growth in erythrocytes, 48 h | Potency, µM (highest dose often 28.7 µM), hits mostly inhibitors | 310,000 compounds, 5.9% hits | AID 504832
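Cell-based growth assay: transgenic P. falciparum expressing firefly luciferase, cultured in red cells within RPMI 1640 containing 0.5% w/v Albumax, 24 mM bicarbonate and gentamycin. A drop in luciferase activity indicates inhibition.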
Shiga inhibitor: inhibitors of Shiga toxin in Vero cells. Vero cells, Shiga toxin protein synthesis inhibition reporter. inhibition, % at 38.7 µM. 290,000 compounds, 9.2% hits. AID 2315; in the data active means inhibition mostly above about 28%, no sharp cut-off; inactive means mostly below about 43%
Hits are given with their value; i = inactive; ? = inconclusive; nt = no result shown; ! = repeats disagree; [ ] = remark or other dose. Unless noted, the call rests on the fitted dose curve; in most records, active means well fitted inhibition curve with a large enough effect; inconclusive means small, poorly fitted or top-dose-only effect, or another doubt; inactive means no such curve, though single readings can be large or run the other way.

SMILES	CHX counter	Pf growth 96h	Pf growth 48h	Shiga inhibitor
CC(OC(=O)c1ccc(Cl)nc1)C(=O)Nc1ccc2c(c1)OCO2 (stereo not given)	nt	i	i	nt
Nc1nc2ccc(-c3nc4ccccc4o3)cc2s1	36.4	i	i	13.2
CCCNS(=O)(=O)c1ccc(NC(=O)c2ccccn2)cc1	i	10.4µM	i	92.2
NS(=O)(=O)c1ccc(NC(=S)Nc2cc(Cl)c(Cl)cc2Cl)cc1	i	i	i	i
O=C(NN1CCOCC1)c1cccc(COc2cccc(Br)c2)c1	16.1	?	i	i
Cc1cc(C)n2cc(CSc3ccc(Br)cc3)nc2n1	26	i	i	31
CCOC(=O)Cc1c(Cl)c2ccccc2[nH]c1=O	i	i	i	i
COCCOC(=O)c1[nH]c2c(c1C)C(=O)CC(c1cccs1)C2 (stereo not given)	20	i	?	i
CN1CCN(C(=S)NC(=O)/C=C/c2cccs2)CC1	22	i	i	i
Cc1ccc(CCNc2ccccc2C)cn1	i	i	i	i
COc1ccc(CS(=O)c2nc(C)cc(C)c2S(C)(=O)=O)cc1 (stereo not given)	i	i	12µM	i
Cc1ccc(CNC(=O)CN(c2ccc(C(C)C)cc2)S(=O)(=O)c2c(C)noc2C)cc1	i	10µM	i	i
CCCCC(=O)Nc1nc(C)c(-c2csc(Nc3cc(Cl)ccc3OC)n2)s1	i	4.7µM	8.3µM	i
O=C1C2CC=CCC2C(=O)N1Cc1ccccc1Cl (stereo not given)	i	i	i	i
CC1CCN(c2ncnc3c2cnn3Cc2ccc(Cl)cc2)CC1	i	i[5.75 µM]	?	i
CCCNc1c(NC(=O)COc2ccc(Cl)cc2)c(=O)oc2ccccc12	i	?	0.066µM	i
CC(C(=O)Nc1ccccc1Br)c1ccc([N+](=O)[O-])cc1 (stereo not given)	i	4.1µM	13µM	i
O=C(NC1CCCCC1)NC1C2CC3CC(C2)CC1C3 (stereo not given)	i	?	i	i
CC(=O)NC(Cc1cc(C)ccc1C)C(=O)N1CCN(C(=O)c2ccc([N+](=O)[O-])cc2)CC1 (stereo not given)	i	?	i	i
COCC(=O)Nc1ccc(-c2cn3cccnc3n2)cc1	27	?	i	i
COc1ccc(C2=NS(=O)(=O)N(C)C(C(=O)NCc3ccc(F)cc3)=C2)cc1OC	i	i	i	i
COc1cc(/C=C/C(=O)O)cc(S(=O)(=O)NCCCC(=O)O)c1OC	i	i	i	i
CC(=O)Oc1ccc2c(=O)oc(-c3ccccc3)nc2c1	i	i	i	i
COc1ccccc1NC(=O)NCCCl	i	i	i	i
O=C(/C=C/c1cn(-c2ccccc2)nc1-c1cccnc1)c1ccco1	24.7	i	?	i
SMILES	CHX counter	Pf growth 96h	Pf growth 48h	Shiga inhibitor
COc1ccc(C(C)=O)cc1CSc1nnc(Nc2ccc(C)cc2C)s1	i	?	?	i
COc1ccc(C(C(=O)NC2CCCC2)N(CCO)C(=O)Cn2nnc(-c3ccc(C)o3)n2)cc1OC (stereo not given)	i	?	i	i
COc1ccc([C@]23Cc4cc(OC)c(OC)cc4C(O2)c2c(cc(C)n(Cc4ccccc4)c2=O)O3)cc1	i	1.5µM	?	i
Cc1ccccc1C(=O)NCCOc1ccccc1Cl	36	i	i	nt
CC(=O)O[C@]1(C(C)=O)CC[C@H]2[C@@H]3C=C(Cl)C4=CC(=O)CC[C@]4(C)[C@H]3CC[C@@]21C	i	?	12µM	i
Cc1ccc2nc(NC(=O)c3ccc(Cl)s3)sc2c1	25.0	i	nt	50.7
COc1ccccc1N1CCN(S(=O)(=O)CCNC(=O)c2ccc(Br)o2)CC1	i	?	i	i
Cc1noc(C)c1COc1ccc(C(=O)Nc2ccccn2)cc1	44	?	i	89
CC(=O)Nc1ccc(NC(=O)c2cc([N+](=O)[O-])cc([N+](=O)[O-])c2)cc1	i	i	i	i
Cc1nc(SCC(=O)Nc2ccc(OCc3ccccc3)cc2)n[nH]1	24	i	i	58
NC(=O)NC(=O)COC(=O)c1sc2ccccc2c1Cl	i	i	i	i
Cc1ccccc1NCc1nc2ccccc2n1C	55	i	i	84
O=C(Nc1ccc(Br)cc1)c1cc(-c2ccc3c(c2)OCO3)on1	13	?	i	i
Cc1cn(-c2cc(C(=O)Nc3ccc(C)c(NC(=O)C(=O)c4c[nH]c5ccccc45)c3)cc(C(F)(F)F)c2)cn1	i	?	1.04µM	i
OCC1=C[C@@H](O)[C@@H]2C=CO[C@@H](OC3O[C@H](CO)[C@@H](O)[C@H](O)[C@H]3O)[C@H]12 (stereo not given in full)	i	nt	nt	i
c1ccc(CCNc2ccnc3cc4ccccc4cc23)cc1	i	i	0.52µM	i
Cc1ccc(S(=O)(=O)N2C(=O)CCC2C(=O)O/N=C(\N)c2ccc([N+](=O)[O-])cc2)cc1 (stereo not given)	i	i	i	i
CN(C)CCCN(C(=O)c1ccc(S(=O)(=O)N2CCCCC2)cc1)c1nc2cc3c(cc2s1)OCO3	i	i	12µM	i
CCOC(=O)c1ccc(Oc2ccc(C(F)(F)F)cn2)cc1	29.0	i	i	i
Cc1cc(-c2ccccc2)nc(N/N=C/c2ccccc2F)n1	51	i	i	52
CC(Oc1ccc([N+](=O)[O-])cc1)C(=O)NCC1CCCO1 (stereo not given)	i	i	i	i
O=C(Nc1ccncc1)c1cc2ccccc2cc1O	nt	8.28µM	?	nt
C/C(=N/NC(=O)CNC(=O)c1ccc2c(c1)OCO2)c1ccc2c(c1)CCCC2	i	3.3µM	i	i
CC(C)/C=C/CN1CCN(CCCc2ccccc2)C(CCO)C1 (stereo not given)	i	?	i	nt
O=C(CNC(=S)N(Cc1ccc(F)cc1)C1CCCCC1)NCCN1CCOCC1	i	i	?	i
SMILES	CHX counter	Pf growth 96h	Pf growth 48h	Shiga inhibitor
O=c1cc(C(F)(F)F)nc(SC/C=C/c2ccccc2)[nH]1	i	i	i	i
Cc1nnc(SCC(=O)Nc2cccc(S(=O)(=O)N(C)c3ccccc3)c2)s1	38	?	i	i
O=[N+]([O-])c1ccc(Cl)c(/C=N/N2CCN(Cc3ccccc3Cl)CC2)c1	i	i	i	i
O=C(c1ccc(S(=O)(=O)N2CCOCC2)cc1)N1CCc2ccccc21	i	?	i	i
CCN(CC)c1ccc(/C=N/NC(=O)c2cccc(S(=O)(=O)Nc3ccccc3OC)c2)cc1	i	i	?	i
O=C(CCS(=O)(=O)c1ccc(Br)cc1)Nc1ccc2c(c1)OCO2	15	0.47µM	i	i
O=C(O)c1cc2cc(Oc3ccccc3)ccc2[nH]1	i	i	i	i
CCCCn1c(N)c(N(CC(C)C)C(=O)c2cc(-c3ccncc3)nc3ccccc23)c(=O)[nH]c1=O	nt	i	?	nt
CCOc1ccc2nc(N3CCCC(C(=O)N4CCN(CC)CC4)C3)sc2c1 (stereo not given)	25	i	nt	i
O=C(COC(=O)c1ccccn1)c1ccc([N+](=O)[O-])cc1	i	i	?	41
Cc1ccnc(NS(=O)(=O)c2ccc(NC(=O)/C=C/c3cccs3)cc2)n1	i	i	i	i
COc1ccc(COc2cc(-c3cccc(OC)c3)nc3ccc(N)cc23)cc1	37!	5.9µM	15µM	61!
